# ELG1 genotox = genotoxicity induction in ELG1-luciferase HEK293T cells | HEK293T ELG1-luciferase reporter, luminescence, 16 h | Potency, µM (highest dose often 46 µM), for inactives: at the top dose activity change, positive = activation, usual class: activators | hit rate 1.3% among 330,000 | AID 504466; further: % of control where 0% means no effect; nearly all actives have a fitted effect of over 60% in size
#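 HEK293T cells expressing luciferase-tagged ELG1 were treated with compound or DMSO for 16 hr at 37°C. Luciferase activity was then read after 30 min with ONE-Glo at room temperature; rising signal flags genetic stress.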
# ELG1 repair inh = inhibitors of ELG1-dependent DNA repair in HEK293T cells | HEK293T ELG1-luciferase reporter, luminescence, 16 h; DNA damage induced by 5-fluorouridine | Potency, µM (top dose mostly 46.1 µM), for inactives: top-dose activity change, negative = inhibition, hits mostly inhibitors | hit rate 2.3% among 330,000; further: on the % scale 0 is the no-effect control and ±100 the full control effect; nearly all actives have a fitted effect of over 55% in size
#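 Cells (2,000 per well) received 5-fluorouridine plus test compound or DMSO and were incubated 16 hr at 37 °C, 5% CO2. Luciferase activity was read by luminescence 30 min after ONE-Glo addition; signal suppression marked inhibition of damage-induced ELG1 function.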
# SMN2 splice up = increases expression of the SMN2 splice variant; AID 1458; Potency, µM (doses to about 46.1 µM), for inactives: top-dose activity change, positive = activation, hits mostly activators; HEK293 SMN2-luciferase splicing reporter, luminescence, 30-36 h; hit rate 2.8% among 210,000; further: % of control where 0% means no effect; nearly all actives have a fitted effect of over 55% in size
#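 HEK293 cells carry an SMN2 minigene-luciferase reporter in which exon 7 inclusion puts luciferase in frame. Cells were seeded at 2000 cells/well, attached for 10-12 hours, then exposed to compounds for 30-36 hours at 37C before ONE-Glo luminescence.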
# NPC1 prom act = activators of NPC1 promoter; Huh7 NPC1 promoter luciferase reporter, 24 h; Potency, µM (titrated, usually from 9.22 µM), inactives show top-dose activation, usual class: activators; hit rate 2.4% among 320,000; further: % of control where 0% means no effect; nearly all actives have a fitted effect of over 60% in size
#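 NPC1 promoter–luciferase Huh7 cells; 24 h compound; luminescence.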
# FLuc modulator = counter-screen for miR-21 project: firefly luciferase inhibitors or activators. P08659. purified FLuc, Km substrates, luminescence inhibition. Potency, µM (series often up to 57.5 µM), inactives show top-dose activity change, negative = inhibition, most hits filed as inhibitors. hit rate 6.9% among 360,000. AID 588342;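 further: plate controls were vehicle for no effect and reference inhibitor for full effect; nearly all actives have a fitted effect of over 55% in size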
# Target sequence (P08659 whole entry, looked up): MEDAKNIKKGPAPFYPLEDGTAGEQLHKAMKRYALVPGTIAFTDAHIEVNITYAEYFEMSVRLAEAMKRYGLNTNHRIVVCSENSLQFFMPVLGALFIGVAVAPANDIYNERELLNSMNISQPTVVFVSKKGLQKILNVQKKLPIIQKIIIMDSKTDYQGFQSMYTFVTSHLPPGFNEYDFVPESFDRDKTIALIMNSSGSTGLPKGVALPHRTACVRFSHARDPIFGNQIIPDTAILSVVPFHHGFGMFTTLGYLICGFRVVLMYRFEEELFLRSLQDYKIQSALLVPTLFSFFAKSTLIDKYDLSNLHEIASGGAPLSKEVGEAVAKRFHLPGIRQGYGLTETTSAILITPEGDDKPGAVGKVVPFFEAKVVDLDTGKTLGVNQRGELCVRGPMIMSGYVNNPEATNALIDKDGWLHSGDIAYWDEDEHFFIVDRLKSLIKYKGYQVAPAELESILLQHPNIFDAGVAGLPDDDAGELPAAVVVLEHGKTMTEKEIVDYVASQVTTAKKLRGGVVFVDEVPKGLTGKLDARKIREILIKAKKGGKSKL
#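 Biochemical qHTS of compounds, final roughly 60 µM downward over six points, against 10 nM purified firefly luciferase using Km concentrations of substrates (10 uM D-luciferin, 10 uM ATP) in Tris acetate pH 7.5 buffer; luminescence output.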
# Rab9 prom act = Rab9 promoter activation. AID 485297. Potency, µM (highest dose often 9.22 µM), for the others: at the highest dose activation, negative = inhibition, usual class: activators. hit rate 2.8% among 320,000. Huh7 Rab9 promoter-luciferase reporter, luminescence, 24 h; further: % of control where 0% means no effect; nearly all actives have a fitted effect of over 60% in size
#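 Steps: seed 1500 Huh7 Rab9-luc cells per well, rest 2 h at 37 °C; add compound in DMSO; incubate 24 h; add luciferase reagent, 10 min ambient; read luminescence.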
# * hit, by the source's call; ? = inconclusive; · = no result given; [ ] = dose if it differs, or a comment. A selection: hits, their analogues and other compounds. The true share with any hit is near 9.2%. The call rests on the fitted dose curve; in most records, active means well fitted curve in the direction sought with a large enough effect; inconclusive means small, poorly fitted or top-dose-only effect, or another doubt; inactive means no such curve, though single readings can be large; an effect the other way counts as inactive or inconclusive. Potency means the concentration at half of the fitted maximal effect.
SMILES,ELG1 genotox,ELG1 repair inh,SMN2 splice up,NPC1 prom act,FLuc modulator,Rab9 prom act
Cc1ccc(C(=O)O/N=C/C2=C(Cl)c3ccccc3CC2)cc1,0%,-7%,-18%,-3%,24µM*,1%
O=C(Nc1ccc2oc(-c3ccccc3F)nc2c1)c1ncn[nH]1,?,?,14µM*,0.35µM*,2.1µM*,0.5µM*
Cc1ccc(CNC(=O)CC2Oc3ccccc3NC2=O)cc1 (configuration not stated),·,·,-1%,·,-1%,·
O=C(N/N=C/c1cc(Br)cs1)c1c[nH]c2ccccc12,8%,-6%,·,?,17µM*,24%
O=C(NCc1ccco1)/C(=C\C=C\c1ccccc1)NC(=O)c1ccccc1Br,-15%,23µM*,-10%,-1%,27µM*,2%
CCN1C(=O)/C(=C\c2cccc(OC(=O)c3ccco3)c2)SC1=S,4%,26%,·,-6%,5%,4%
CCOC(=O)C1=C(COC(=O)/C=C/c2ccc([N+](=O)[O-])cc2)NC(=O)NC1C (configuration not stated),1%,-10%,·,0%,1%,16%
C=CCN=c1scc(-c2ccccc2)n1/N=C/c1ccccn1,?,?,4.5µM*,2µM*,2.4µM*,1.3µM*
O=C(/C=C/c1ccc(O)cc1)c1ccc(O)cc1O,?,?,20%,17%[46.1 µM],11µM*,10%[46.1 µM]
Cc1cccn2cc(COc3ccc(-c4ccccc4)cc3)nc12,?,?,·,?,9.5µM*,?
COc1cccc(NC(=O)C(=O)c2cn(CC(=O)N3CCCC3)c3ccccc23)c1,-4%,0%,·,15%,5.4µM*,18%
O=C(c1ccco1)N1CCc2ccccc21,?,?,73%,?,?,?
CC(C)(C)NC(=O)CSc1nc2cccnc2n1C1CCCCC1,0%,2%,·,-6%,14%,-6%
Cc1ccc(Cl)c(NC(=O)COC(=O)c2cc[n+]([O-])cc2)c1Cl,0%,14%,·,·,·,·
COCC1CCN(C(=O)C2CCC(=O)N(CCc3cccc(F)c3)C2)CC1 (configuration not stated),1%,-10%,·,0%,0%,0%
CCOC(=O)c1cc(-c2ccc(Cl)cc2)nc2c1c(C)nn2CCC#N,-2%,?,-31%,-2%,4%,1%
O=C(N/N=C/c1cccc(Oc2ccccc2)c1)c1ccc(O)cc1O,1%,11%,·,1%,17µM*,13%
Cc1ccn2cc(-c3cccc(NC(=O)c4ccccc4)c3)nc2c1,1%,?,?,3%,4.3µM*,22%
Nc1nc(-c2cc(-c3ccccc3)no2)cs1,2.1µM*,?,·,1µM*,3µM*,1µM*
CS(=O)(=O)c1ccccc1-c1nnc(-c2ccc(Cl)cc2)o1,13%,13%,4%,-4%,?,?
O=C(Nc1ccc(C(F)(F)F)cc1)c1ccc2nc[nH]c2c1,-3%,?,-1%,18%,?,19%
CCOC(=O)c1cc(-c2ccco2)nc2c1c(C)nn2-c1ccccc1,-7%,?,-10%,2%,-8%,6%
O=C(/C=C/c1ccc(Br)o1)Nc1nccs1,?,?,13µM*,3.2µM*,?,2.8µM*
COc1ccccc1N1CC(C(=O)Nc2nnc(SC)s2)CC1=O (configuration not stated),0%,7%,·,0%,-1%,12%
Cc1ccc(NC(=S)c2ccc3ccccc3n2)c(C)c1,?,?,·,1.1µM*,11µM*,1.6µM*
CCOc1cc(/C=C2/C(=N)N3C(=NC2=O)SN=C3S(=O)(=O)C(C)C)ccc1OC(=O)c1ccco1,3%,22%,·,-3%,-18%,-6%
